PI4K2A inh – inhibitors of human PI4K2A; Q9BTU6; purified PI4K2A, ADP-Glo luminescence, 1 h; active compounds read low; activity change, negative = inhibition, % at 76.9 µM; 420,000 tested, 0.13% active; AID 1346378; in the data active = activity change below about -50%; inconclusive = mostly about -30% to -49%;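 also: -100% = wells without enzyme as full effect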
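ADP-Glo luminescence measured ADP generated by PI4K2A enzyme (4 ug/mL before mixing) with 1.2 mM PI substrate (pre-mix) and 300 microM ATP (pre-mix). Tris pH7.5 buffer with MgCl2, Triton X-100; 1 h reaction at ambient temperature.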
PI5P4Ka inh – blocks human PI5P4K alpha kinase activity; P48426; PI5P4Kalpha enzyme, ADP-Glo luminescence, 60 min; active compounds read low; max response, %; 330,000 tested, 1.2% active; AID 652105; active = max response of -50% or lower; inconclusive = between -30% and -50%; inactive = -30% or higher; also: value at the top dose of about 77 µM; % is scaled to controls: 0 for no effect and ±100 for the full control effect
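ADP-Glo luminescence end-point read after a 60 min room-temperature kinase reaction of PI5P4Kalpha plus substrate, initiated with ATP at 5 microM final. Buffer: 0.038 M HEPES pH 7.4, EGTA, 0.1% CHAPS, 5% DMSO.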
POLH inh – inhibitors of human DNA polymerase eta; 390,000 tested, 1.2% active; recombinant Pol eta, fluorescent DNA replication assay; Potency, µM (doses to about 114 µM), without a hit: at the top dose activity change, negative = inhibition, actives largely listed as inhibitors; Q9Y253; also: potency is read from the fitted curve at half-maximal effect; % is scaled to controls: 0 for no effect and ±100 for the full control effect
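Fluorescent replication assay: 50 nM final substrate added after a 15 min room-temperature compound preincubation with 10 nM enzyme. Signal taken at 0 min and again at 10 min.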
POLB inh – blocks human DNA polymerase beta activity. AID 485314. P06746. 340,000 tested, 1.3% active. Pol beta primer extension/strand displacement, fluorescence kinetic. Potency, µM (doses to about 114 µM), for inactives: at the highest dose activity change, negative = inhibition, hits mostly inhibitors; also: potency is read from the fitted curve at half-maximal effect; % is scaled to controls: 0 for no effect and ±100 for the full control effect
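Enzyme-only controls used 10 nM Pol beta; buffer lacking enzyme served as negative control. Compound preincubated 15 min, then 50 nM substrate added; 0 and 10 min reads at room temperature.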
Pol kappa inh – DNA polymerase kappa (human) inhibition; Q9UBT6; 400,000 tested, 0.53% active; AID 588579; Potency, µM (titrated, usually from 107 µM), for the others: top-dose activity, negative = inhibition, most hits filed as inhibitors; purified Pol kappa, fluorescent DNA synthesis assay, 10 min; also: potency is read from the fitted curve at half-maximal effect; % is scaled to controls: 0 for no effect and ±100 for the full control effect
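Activity was followed as the change in fluorescence between reads at 0 and 10 min after starting the reaction with 50 nM substrate. Beforehand, 10 nM polymerase had been preincubated with compound for 15 min at room temperature.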
Pol iota inh – DNA polymerase iota (human) inhibition; Pol iota fluorescent replication assay, 10 min; Potency, µM (titrated, usually from 115 µM), for the others: at the highest dose activity, negative = inhibition, actives largely listed as inhibitors; 390,000 tested, 1% active; also: potency is read from the fitted curve at half-maximal effect
Target sequence (Q9UNA4 whole entry, looked up): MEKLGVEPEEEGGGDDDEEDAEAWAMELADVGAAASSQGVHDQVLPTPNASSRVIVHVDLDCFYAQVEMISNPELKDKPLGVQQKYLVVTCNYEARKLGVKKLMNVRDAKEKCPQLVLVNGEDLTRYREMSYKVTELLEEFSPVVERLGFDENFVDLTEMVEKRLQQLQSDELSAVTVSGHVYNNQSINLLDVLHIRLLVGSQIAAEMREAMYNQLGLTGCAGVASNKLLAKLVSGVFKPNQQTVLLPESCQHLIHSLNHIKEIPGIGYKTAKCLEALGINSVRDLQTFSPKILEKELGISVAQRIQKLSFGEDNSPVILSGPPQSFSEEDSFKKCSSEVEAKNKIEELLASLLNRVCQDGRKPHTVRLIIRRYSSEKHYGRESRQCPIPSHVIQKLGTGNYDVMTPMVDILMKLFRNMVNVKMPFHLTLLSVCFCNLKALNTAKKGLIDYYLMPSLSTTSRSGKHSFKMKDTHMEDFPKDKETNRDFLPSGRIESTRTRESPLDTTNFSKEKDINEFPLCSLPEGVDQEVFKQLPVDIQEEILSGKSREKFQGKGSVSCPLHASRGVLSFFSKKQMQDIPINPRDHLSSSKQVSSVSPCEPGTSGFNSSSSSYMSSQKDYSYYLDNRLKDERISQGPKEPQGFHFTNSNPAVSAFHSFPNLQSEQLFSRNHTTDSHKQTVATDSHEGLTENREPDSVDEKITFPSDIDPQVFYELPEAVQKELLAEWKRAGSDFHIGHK
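Pol iota at 10 nM preincubated 15 min with compounds at room temperature; reaction started with fluorescent substrate, 50 nM final. Fluorescence read kinetically at 0 and 10 min; buffer-only wells as negative control.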
Active calls of the source: *; ! = not confirmed by another sample; [ ] = another dose, or the depositor's remark. Sampled rows, rich in hits. Any-hit rate of the full collection: about 2.8%. Unless noted, calls follow the shape of the dose curve; as a rule, active = well fitted inhibition curve with a large enough effect; inconclusive = small, poorly fitted or top-dose-only effect, or another doubt; inactive = no such curve, though single readings can be large or run the other way.

CC1(N2CCOCC2)CC2(O)C(=[N+]1[O-])CCc1c2no[n+]1[O-] (stereo not drawn) was read as PI4K2A inh -17.6, PI5P4Ka inh -18.8, POLH inh 17.8µM*, POLB inh 2.2%, Pol kappa inh inconclusive and Pol iota inh inconclusive.
CCC(CC)NC(=O)Cc1ccc(S(=O)(=O)N2CCOCC2)s1 was read as PI4K2A inh -4.1, PI5P4Ka inh inconclusive, POLH inh 10µM*, POLB inh inconclusive, Pol kappa inh -18.5% and Pol iota inh inconclusive.
For O=C(Nc1nc2nc(-c3ccccc3)cc(=O)n2[nH]1)c1ccc(F)cc1 the results were PI4K2A inh -12.9, POLH inh -7.3%, POLB inh -1.6%, Pol kappa inh -22.3% and Pol iota inh -6.4%.
O=C(NC1CCCCC1)C(c1ccccc1)n1c(=O)c(-c2ccco2)nc2ccccc21 (stereo not drawn) was read as PI4K2A inh -17.8 and PI5P4Ka inh -79.8*.
`O=c1c2nncn2ccn1-c1ccc(F)c(F)c1` gave PI4K2A inh -2.0, POLH inh -23.2%, POLB inh 31.6µM*, Pol kappa inh -25.0% and Pol iota inh -4.2%.
`O=C(NCCc1ccccc1)c1cccc(Br)n1` gave Pol kappa inh -10.3%.
Screening Cc1cccc(C)c1NC(=O)c1cc(S(N)(=O)=O)c(Cl)cc1O returned PI4K2A inh 0.0.
`CC1CN(c2ccccc2)c2nc3c(c(=O)[nH]c(=O)n3C)n2C1` (stereo not drawn) gave PI4K2A inh 4.6, PI5P4Ka inh 0.1, POLH inh -8.3%, POLB inh 31.2%, Pol kappa inh -8.0% and Pol iota inh 1.3%.
Cc1ccc2c(CC(=O)NNC(=O)c3ccncc3)coc2c1 was read as PI4K2A inh 4.5, PI5P4Ka inh -21.9, POLH inh 39.8µM*, Pol kappa inh -23.0% and Pol iota inh inconclusive.
For O=C(NCc1ccco1)c1ccc(-c2csnn2)cc1 the results were PI4K2A inh 2.1, PI5P4Ka inh -12.5, POLH inh -6.8%, POLB inh 10µM*, Pol kappa inh -8.4% and Pol iota inh inconclusive.
`COc1ccc(CCCc2nnc(SCC(=O)Nc3cccc(C)c3)o2)cc1C` gave PI4K2A inh -2.0, POLH inh -20.2%, POLB inh 2.9%, Pol kappa inh 10.8% and Pol iota inh 25.3%.
`COCCCNC(=O)CN1C(=O)C2CCCCN2C(=O)c2ccccc21` (stereo not drawn) gave PI4K2A inh 2.1.
COc1ccc(NC(=O)C2CCCN(S(=O)(=O)c3ccc4c(c3)CCCN4C(C)=O)C2)cc1 (stereo not drawn) was read as PI4K2A inh 2.1, PI5P4Ka inh -10.6, POLH inh 19.3%, POLB inh 4.2%, Pol kappa inh -16.5% and Pol iota inh 79.4µM*!.
Screening COC(=O)CCC(=O)OC1(C)C(=O)C=C2C=C3CCCN3C=C2C1=O (stereo not drawn) returned PI4K2A inh -12.3, PI5P4Ka inh -15.5, POLH inh 50.1µM*, POLB inh -25.7%, Pol kappa inh inconclusive and Pol iota inh inconclusive.
For Cc1ccc(O)c(C2=Nc3ccccc3N=C(c3cccc(F)c3)C2)c1 the results were POLB inh 29.7%, Pol kappa inh -39.9% and Pol iota inh 89.1µM*.
For COCCOC(=O)C1=C(C)NC2(O)c3ccccc3C(=O)C12O (stereo not drawn) the results were PI4K2A inh -19.7, PI5P4Ka inh 5.7, POLH inh -1.8%, POLB inh -1.0%, Pol kappa inh 4.3%[60.1 µM] and Pol iota inh 31.6µM*.
NC(=O)c1ccsc1NC(=O)COC(=O)c1c(F)cccc1Cl was read as PI4K2A inh -0.7, PI5P4Ka inh -0.9, POLH inh -10.8%, Pol kappa inh -2.6% and Pol iota inh -16.8%.
N=C1/C(=C/c2cccn2Cc2ccc(Cl)cc2)C(=O)N=C2SC=CN12 was read as PI4K2A inh -1.8, PI5P4Ka inh 1.6, POLH inh -0.3%, POLB inh inconclusive, Pol kappa inh -20.8% and Pol iota inh 181.0%.
Screening Cc1nc(NC(=O)c2ccco2)sc1C(=O)O returned PI4K2A inh -67.2*, PI5P4Ka inh inconclusive, POLH inh -3.0%, POLB inh 21.8%, Pol kappa inh -6.9% and Pol iota inh 17.5%.
`O=C(O)c1cc(=O)c2c3nc4ccccc4oc-3cc(=O)c2[nH]1` gave Pol kappa inh 10µM* and Pol iota inh inconclusive.
Screening O=C(Cc1cc(=O)[nH][nH]1)N/N=C/C=C/c1ccccc1 returned PI4K2A inh -26.4, PI5P4Ka inh -60.5*, POLH inh 14.1µM*, POLB inh -14.4%, Pol kappa inh -31.1% and Pol iota inh inconclusive.
Screening Cc1cc(SCC(=O)c2ccc3c(c2)OCO3)nc2ccccc12 returned PI4K2A inh -0.3, POLH inh -8.0%, POLB inh 0.2%, Pol kappa inh -17.4% and Pol iota inh -1.4%.
`C=CCN1C(=O)/C(=C\C(C)=C\c2ccccc2)SC1=S` gave PI4K2A inh 2.5, PI5P4Ka inh 1.1, POLH inh 0.7%, POLB inh 17.6%, Pol kappa inh -4.2% and Pol iota inh inconclusive.
COc1ccccc1NC(=O)c1c(NC(=O)c2cccs2)sc2c1CCC(C(C)(C)C)C2 (stereo not drawn) was read as PI4K2A inh -0.8, POLH inh -7.1%, POLB inh 2.9%, Pol kappa inh -23.3% and Pol iota inh 61.9%.
For Cc1nnc2ccc(-c3cccc(NC(=O)Cc4cccs4)c3)nn12 the results were PI4K2A inh -12.3, PI5P4Ka inh inconclusive, POLH inh inconclusive, POLB inh 12.6µM*, Pol kappa inh inconclusive and Pol iota inh 35.5µM*.
CCn1c(CSc2nnc(-c3ccncc3)n2C)nc2cc(C(=O)O)ccc21 was read as PI4K2A inh -2.4, PI5P4Ka inh -4.4, POLH inh -23.4%, POLB inh -24.9%, Pol kappa inh -9.0% and Pol iota inh 25.1µM*.
For CCN1C(=O)/C(=C\c2ccc(-c3cccc(C(=O)OC)c3)o2)SC1=Nc1ccc(C(=O)O)cc1 the results were POLB inh -22.0%.
For CC(=O)Nc1cccc(NC(=O)Cc2cccs2)c1 the results were PI4K2A inh -9.1, PI5P4Ka inh inconclusive, POLH inh 35.5µM*, POLB inh -13.4%, Pol kappa inh -19.7% and Pol iota inh inconclusive.
Screening COc1cc(C2Nc3ccccc3-c3nnc(SCc4ccc(C)cc4)nc3O2)cc(OC)c1O (stereo not drawn) returned PI4K2A inh -1.1, POLH inh -2.6%, POLB inh -2.9%, Pol kappa inh 79.4µM* and Pol iota inh inconclusive.
For O=C(Nc1sc2c(c1C(=O)O)CCCCC2)c1ccccc1 the results were PI4K2A inh 1.9, PI5P4Ka inh -21.0, POLH inh -6.0%, POLB inh 14.9%, Pol kappa inh 10.5% and Pol iota inh 49.8%.
CCOc1ccc(-c2nn(-c3ccccc3)cc2/C=C2\SC(=S)N(C3CCS(=O)(=O)C3)C2=O)cc1 (stereo not drawn) was read as PI4K2A inh 4.8, POLH inh 3.7%, POLB inh 22.5%, Pol kappa inh -21.4% and Pol iota inh 14.3%.

Screening results (PubChem BioAssay)
